Tests used:
[1] = molecular target: T1, Dual specificity tyrosine-phosphorylation-regulated kinase 2 (Homo sapiens) (UniProt Q92630); settings: at 10 µM
T1 sequence (whole entry): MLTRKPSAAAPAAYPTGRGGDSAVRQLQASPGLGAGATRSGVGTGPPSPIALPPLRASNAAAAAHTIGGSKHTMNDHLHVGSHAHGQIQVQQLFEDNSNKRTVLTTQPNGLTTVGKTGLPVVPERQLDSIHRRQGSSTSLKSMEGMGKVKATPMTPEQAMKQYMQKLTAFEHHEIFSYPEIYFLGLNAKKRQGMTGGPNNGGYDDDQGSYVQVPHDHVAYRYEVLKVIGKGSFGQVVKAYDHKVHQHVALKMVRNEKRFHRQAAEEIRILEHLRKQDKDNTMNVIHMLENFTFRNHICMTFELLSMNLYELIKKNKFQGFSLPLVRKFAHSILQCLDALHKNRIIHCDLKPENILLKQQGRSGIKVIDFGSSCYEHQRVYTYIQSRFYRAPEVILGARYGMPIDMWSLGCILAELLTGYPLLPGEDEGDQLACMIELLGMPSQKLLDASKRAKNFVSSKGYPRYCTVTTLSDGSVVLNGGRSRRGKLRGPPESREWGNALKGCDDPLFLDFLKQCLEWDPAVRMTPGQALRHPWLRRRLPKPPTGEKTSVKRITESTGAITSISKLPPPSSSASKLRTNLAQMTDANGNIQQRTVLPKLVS

[2] = molecular target: Ephrin type-A receptor 2 (Homo sapiens) (UniProt P29317); settings: at 1 µM
Sequence of Ephrin type-A receptor 2 (Homo sapiens) (P29317 whole entry): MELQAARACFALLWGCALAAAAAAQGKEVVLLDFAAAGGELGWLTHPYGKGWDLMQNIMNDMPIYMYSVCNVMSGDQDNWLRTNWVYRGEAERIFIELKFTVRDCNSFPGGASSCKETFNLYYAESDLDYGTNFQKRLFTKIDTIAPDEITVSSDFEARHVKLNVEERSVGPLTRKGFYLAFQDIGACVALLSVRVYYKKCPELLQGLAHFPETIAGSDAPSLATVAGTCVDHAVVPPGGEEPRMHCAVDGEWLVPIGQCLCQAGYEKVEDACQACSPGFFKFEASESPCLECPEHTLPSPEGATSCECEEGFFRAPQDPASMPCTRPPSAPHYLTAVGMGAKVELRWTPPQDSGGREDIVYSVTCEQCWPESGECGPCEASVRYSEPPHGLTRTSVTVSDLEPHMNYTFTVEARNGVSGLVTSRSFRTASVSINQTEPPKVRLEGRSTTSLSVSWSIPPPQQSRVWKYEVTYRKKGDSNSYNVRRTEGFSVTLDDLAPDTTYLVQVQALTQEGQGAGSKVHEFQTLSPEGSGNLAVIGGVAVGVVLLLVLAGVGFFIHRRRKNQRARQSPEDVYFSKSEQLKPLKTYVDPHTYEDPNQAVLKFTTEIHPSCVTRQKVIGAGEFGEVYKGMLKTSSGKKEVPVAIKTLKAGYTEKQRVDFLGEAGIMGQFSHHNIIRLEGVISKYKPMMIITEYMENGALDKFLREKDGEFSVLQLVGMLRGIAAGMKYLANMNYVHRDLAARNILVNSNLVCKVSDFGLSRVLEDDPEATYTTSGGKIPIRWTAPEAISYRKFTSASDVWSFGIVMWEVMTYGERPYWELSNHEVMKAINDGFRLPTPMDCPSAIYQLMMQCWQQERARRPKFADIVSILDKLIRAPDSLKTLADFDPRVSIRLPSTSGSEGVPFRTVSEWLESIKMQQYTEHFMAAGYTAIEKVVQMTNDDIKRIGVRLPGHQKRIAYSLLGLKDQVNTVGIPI

[3] = molecular target: Ephrin type-A receptor 2 (Homo sapiens) (UniProt P29317); settings: at 10 µM
[4] = molecular target: Ephrin type-A receptor 4 (Homo sapiens) (UniProt P54764); settings: at 1 µM
Sequence of Ephrin type-A receptor 4 (Homo sapiens) (P54764 whole entry): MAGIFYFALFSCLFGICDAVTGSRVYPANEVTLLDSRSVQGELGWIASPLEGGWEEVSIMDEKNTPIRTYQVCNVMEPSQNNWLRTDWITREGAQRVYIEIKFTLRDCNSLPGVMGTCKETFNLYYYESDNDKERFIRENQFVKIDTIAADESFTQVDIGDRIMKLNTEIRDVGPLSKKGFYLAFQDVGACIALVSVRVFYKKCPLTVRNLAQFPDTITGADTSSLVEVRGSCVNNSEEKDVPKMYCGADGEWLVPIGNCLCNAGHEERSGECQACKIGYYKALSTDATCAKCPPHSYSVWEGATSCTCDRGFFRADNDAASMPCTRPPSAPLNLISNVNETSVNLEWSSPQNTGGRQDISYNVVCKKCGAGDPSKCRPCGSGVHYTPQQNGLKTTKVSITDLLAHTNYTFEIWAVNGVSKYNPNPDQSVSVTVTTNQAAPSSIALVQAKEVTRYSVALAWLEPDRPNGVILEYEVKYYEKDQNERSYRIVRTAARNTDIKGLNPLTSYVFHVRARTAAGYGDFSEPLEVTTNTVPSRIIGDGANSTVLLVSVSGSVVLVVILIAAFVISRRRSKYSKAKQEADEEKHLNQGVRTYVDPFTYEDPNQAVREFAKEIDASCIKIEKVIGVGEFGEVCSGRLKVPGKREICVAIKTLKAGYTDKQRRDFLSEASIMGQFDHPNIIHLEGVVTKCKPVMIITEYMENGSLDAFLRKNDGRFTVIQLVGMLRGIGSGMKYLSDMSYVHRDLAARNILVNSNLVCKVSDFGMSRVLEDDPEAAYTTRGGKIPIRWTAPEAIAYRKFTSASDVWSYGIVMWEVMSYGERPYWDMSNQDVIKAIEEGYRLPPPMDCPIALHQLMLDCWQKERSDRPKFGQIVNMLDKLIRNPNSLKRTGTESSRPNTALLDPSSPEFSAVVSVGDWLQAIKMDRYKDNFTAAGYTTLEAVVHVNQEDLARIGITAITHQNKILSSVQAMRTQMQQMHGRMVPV

[5] = molecular target: Ephrin type-A receptor 4 (Homo sapiens) (UniProt P54764); settings: at 10 µM
[6] = molecular target: Ephrin type-A receptor 5 (Homo sapiens) (UniProt P54756); settings: at 1 µM
Sequence of Ephrin type-A receptor 5 (Homo sapiens) (P54756 whole entry): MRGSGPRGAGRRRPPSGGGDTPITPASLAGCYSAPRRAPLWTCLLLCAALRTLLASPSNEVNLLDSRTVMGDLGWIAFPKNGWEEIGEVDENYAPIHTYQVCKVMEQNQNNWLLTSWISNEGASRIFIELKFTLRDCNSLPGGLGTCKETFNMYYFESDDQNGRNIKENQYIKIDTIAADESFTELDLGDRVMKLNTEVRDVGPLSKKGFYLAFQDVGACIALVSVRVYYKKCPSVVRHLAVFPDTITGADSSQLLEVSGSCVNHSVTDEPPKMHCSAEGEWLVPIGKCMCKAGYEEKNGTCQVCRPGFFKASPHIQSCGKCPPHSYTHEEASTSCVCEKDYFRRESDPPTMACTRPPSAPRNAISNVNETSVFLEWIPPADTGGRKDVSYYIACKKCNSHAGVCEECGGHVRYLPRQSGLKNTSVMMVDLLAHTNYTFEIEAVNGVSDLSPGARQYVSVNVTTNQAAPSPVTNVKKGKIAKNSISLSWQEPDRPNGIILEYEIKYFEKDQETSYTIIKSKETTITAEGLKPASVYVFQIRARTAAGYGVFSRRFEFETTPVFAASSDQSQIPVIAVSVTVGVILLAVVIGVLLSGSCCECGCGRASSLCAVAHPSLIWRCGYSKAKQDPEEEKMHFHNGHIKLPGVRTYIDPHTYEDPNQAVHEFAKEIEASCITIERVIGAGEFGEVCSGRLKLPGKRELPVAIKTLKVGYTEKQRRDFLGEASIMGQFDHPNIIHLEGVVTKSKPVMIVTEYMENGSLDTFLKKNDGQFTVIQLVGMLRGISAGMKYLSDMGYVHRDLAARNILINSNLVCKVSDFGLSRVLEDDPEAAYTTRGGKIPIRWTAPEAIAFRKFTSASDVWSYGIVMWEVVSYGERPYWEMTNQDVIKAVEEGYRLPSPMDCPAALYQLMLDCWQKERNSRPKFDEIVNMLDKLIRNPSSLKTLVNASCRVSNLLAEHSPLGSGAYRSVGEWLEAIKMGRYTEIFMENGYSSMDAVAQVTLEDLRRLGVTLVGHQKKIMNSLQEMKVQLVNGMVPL

[7] = molecular target: Ephrin type-A receptor 5 (Homo sapiens) (UniProt P54756); settings: at 10 µM
[8] = molecular target: Ephrin type-A receptor 7 (Homo sapiens) (UniProt Q15375); settings: at 1 µM
Sequence of Ephrin type-A receptor 7 (Homo sapiens) (Q15375 28-998 limits assumed): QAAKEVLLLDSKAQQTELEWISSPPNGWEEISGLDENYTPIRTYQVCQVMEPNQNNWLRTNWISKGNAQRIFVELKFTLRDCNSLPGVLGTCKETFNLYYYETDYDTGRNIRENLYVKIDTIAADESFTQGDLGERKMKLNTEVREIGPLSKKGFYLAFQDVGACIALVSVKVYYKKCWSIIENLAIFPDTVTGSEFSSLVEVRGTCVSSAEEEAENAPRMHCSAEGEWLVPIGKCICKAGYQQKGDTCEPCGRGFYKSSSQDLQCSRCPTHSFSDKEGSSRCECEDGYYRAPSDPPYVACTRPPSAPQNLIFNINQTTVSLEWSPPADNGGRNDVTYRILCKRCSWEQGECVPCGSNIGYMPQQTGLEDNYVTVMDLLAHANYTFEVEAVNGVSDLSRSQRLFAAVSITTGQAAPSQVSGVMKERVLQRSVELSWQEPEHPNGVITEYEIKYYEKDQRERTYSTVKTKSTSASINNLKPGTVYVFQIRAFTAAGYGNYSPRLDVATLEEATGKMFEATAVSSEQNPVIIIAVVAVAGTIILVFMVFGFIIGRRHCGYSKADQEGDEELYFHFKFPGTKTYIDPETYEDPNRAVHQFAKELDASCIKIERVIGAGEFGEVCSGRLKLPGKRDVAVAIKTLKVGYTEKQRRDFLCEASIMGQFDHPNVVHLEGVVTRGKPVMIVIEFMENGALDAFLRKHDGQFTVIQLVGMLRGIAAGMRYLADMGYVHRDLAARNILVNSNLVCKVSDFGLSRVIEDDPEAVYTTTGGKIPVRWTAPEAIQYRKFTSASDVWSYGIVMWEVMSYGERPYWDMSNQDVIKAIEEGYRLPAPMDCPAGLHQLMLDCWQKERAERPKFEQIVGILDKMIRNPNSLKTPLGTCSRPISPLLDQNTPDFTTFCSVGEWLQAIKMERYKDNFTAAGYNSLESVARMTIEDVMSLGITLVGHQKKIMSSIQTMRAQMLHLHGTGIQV

[9] = molecular target: Ephrin type-A receptor 7 (Homo sapiens) (UniProt Q15375); settings: at 10 µM
[10] = molecular target: T2, Serine/threonine-protein kinase 17A (Homo sapiens) (UniProt Q9UEE5); settings: at 10 µM
T2 sequence (whole entry): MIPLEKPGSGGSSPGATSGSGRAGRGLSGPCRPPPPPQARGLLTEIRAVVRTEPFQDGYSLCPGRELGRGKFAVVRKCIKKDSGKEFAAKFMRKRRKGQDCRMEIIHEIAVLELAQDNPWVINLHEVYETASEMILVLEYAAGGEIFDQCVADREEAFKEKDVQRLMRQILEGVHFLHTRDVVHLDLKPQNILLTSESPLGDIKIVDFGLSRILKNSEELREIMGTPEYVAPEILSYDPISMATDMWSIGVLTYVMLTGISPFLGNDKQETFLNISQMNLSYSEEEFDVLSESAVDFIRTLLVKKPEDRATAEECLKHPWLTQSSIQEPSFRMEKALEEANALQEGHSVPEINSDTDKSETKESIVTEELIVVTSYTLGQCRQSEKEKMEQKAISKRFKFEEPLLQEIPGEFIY

[11] = molecular target: T3, Ephrin type-A receptor 1 (Homo sapiens) (UniProt P21709); settings: at 1 µM
T3 sequence (whole entry): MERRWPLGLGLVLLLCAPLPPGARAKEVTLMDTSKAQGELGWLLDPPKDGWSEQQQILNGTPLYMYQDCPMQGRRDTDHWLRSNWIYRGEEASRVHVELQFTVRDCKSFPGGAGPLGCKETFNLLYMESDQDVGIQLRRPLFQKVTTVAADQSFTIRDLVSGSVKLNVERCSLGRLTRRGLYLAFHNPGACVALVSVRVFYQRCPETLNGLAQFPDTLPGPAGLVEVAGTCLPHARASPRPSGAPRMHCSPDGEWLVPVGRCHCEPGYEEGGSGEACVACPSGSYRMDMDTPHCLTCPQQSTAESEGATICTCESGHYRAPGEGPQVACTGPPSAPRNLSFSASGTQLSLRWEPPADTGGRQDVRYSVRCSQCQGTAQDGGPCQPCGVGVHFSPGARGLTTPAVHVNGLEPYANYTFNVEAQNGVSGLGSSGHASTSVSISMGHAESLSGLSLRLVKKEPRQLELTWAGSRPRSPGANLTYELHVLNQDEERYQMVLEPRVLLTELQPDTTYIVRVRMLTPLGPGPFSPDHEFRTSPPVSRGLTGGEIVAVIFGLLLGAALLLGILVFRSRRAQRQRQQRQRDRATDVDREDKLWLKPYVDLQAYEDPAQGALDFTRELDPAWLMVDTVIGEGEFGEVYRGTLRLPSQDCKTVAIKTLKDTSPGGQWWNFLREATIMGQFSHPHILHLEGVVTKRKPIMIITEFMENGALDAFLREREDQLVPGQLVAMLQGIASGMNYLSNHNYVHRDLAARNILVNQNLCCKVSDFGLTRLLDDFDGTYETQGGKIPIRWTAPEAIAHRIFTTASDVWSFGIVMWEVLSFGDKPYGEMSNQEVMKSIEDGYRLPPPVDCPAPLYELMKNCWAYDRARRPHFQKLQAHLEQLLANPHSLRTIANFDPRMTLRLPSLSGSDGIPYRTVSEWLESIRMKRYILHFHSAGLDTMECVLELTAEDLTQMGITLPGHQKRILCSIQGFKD

[12] = molecular target: T4, Ephrin type-A receptor 3 (Homo sapiens) (UniProt P29320); settings: at 10 µM
T4 sequence (whole entry): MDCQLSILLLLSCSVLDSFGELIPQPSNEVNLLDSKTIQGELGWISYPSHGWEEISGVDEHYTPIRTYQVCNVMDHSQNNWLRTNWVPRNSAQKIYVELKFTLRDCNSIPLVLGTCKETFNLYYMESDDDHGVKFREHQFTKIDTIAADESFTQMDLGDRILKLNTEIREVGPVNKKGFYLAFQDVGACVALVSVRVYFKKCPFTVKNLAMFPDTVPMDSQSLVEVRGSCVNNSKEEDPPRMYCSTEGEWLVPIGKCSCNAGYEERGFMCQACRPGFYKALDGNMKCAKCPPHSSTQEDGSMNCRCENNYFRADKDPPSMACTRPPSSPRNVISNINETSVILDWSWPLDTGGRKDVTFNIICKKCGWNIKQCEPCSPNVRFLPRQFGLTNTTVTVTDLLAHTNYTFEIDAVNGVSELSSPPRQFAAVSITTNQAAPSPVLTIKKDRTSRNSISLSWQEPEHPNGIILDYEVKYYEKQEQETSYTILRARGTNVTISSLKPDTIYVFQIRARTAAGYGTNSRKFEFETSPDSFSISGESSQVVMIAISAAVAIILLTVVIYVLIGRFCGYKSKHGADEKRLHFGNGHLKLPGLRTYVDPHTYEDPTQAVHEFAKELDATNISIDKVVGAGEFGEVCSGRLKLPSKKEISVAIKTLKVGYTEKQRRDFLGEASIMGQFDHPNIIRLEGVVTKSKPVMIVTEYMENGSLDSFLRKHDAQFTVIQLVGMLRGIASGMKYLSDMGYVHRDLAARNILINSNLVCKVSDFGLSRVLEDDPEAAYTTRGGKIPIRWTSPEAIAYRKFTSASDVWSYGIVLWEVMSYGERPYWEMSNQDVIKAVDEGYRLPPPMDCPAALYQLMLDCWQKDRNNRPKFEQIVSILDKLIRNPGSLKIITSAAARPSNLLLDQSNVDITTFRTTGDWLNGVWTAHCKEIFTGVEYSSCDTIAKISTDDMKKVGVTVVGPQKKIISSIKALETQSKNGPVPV

[13] = molecular target: T5, Ephrin type-B receptor 1 (Homo sapiens) (UniProt P54762); settings: at 1 µM
T5 sequence (whole entry): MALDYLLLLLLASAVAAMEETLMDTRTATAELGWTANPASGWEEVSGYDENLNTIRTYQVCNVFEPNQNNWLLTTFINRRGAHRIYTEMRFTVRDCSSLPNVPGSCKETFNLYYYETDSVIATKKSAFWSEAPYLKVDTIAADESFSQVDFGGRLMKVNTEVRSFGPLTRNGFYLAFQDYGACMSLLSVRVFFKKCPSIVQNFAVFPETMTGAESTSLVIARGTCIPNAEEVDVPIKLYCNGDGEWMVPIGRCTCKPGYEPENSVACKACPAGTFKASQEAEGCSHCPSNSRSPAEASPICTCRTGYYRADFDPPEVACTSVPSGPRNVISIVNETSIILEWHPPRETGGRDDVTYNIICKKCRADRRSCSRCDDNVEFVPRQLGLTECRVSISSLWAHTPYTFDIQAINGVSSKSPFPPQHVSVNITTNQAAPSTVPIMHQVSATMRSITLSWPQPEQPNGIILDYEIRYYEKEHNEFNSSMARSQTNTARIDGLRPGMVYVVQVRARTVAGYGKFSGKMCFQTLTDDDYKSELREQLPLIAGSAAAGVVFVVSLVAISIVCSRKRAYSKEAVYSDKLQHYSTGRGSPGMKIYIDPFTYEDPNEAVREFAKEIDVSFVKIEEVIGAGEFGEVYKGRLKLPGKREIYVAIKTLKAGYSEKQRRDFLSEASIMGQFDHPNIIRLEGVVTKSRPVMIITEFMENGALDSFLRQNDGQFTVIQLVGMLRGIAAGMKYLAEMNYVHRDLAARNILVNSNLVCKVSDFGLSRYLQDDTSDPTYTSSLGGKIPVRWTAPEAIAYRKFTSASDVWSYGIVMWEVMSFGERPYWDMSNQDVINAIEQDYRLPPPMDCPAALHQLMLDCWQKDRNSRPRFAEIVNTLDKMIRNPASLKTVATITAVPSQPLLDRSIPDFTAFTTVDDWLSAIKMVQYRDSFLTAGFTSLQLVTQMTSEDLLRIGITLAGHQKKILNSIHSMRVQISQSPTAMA

[14] = molecular target: T2, Serine/threonine-protein kinase 17A (Homo sapiens); settings: at 1 µM
[15] = molecular target: T1, Dual specificity tyrosine-phosphorylation-regulated kinase 2 (Homo sapiens); settings: at 1 µM
[16] = molecular target: T3, Ephrin type-A receptor 1 (Homo sapiens); settings: at 10 µM
[17] = molecular target: T4, Ephrin type-A receptor 3 (Homo sapiens); settings: at 1 µM
[18] = molecular target: T6, Ephrin type-A receptor 8 (Homo sapiens) (UniProt P29322); settings: at 1 µM
T6 sequence (whole entry): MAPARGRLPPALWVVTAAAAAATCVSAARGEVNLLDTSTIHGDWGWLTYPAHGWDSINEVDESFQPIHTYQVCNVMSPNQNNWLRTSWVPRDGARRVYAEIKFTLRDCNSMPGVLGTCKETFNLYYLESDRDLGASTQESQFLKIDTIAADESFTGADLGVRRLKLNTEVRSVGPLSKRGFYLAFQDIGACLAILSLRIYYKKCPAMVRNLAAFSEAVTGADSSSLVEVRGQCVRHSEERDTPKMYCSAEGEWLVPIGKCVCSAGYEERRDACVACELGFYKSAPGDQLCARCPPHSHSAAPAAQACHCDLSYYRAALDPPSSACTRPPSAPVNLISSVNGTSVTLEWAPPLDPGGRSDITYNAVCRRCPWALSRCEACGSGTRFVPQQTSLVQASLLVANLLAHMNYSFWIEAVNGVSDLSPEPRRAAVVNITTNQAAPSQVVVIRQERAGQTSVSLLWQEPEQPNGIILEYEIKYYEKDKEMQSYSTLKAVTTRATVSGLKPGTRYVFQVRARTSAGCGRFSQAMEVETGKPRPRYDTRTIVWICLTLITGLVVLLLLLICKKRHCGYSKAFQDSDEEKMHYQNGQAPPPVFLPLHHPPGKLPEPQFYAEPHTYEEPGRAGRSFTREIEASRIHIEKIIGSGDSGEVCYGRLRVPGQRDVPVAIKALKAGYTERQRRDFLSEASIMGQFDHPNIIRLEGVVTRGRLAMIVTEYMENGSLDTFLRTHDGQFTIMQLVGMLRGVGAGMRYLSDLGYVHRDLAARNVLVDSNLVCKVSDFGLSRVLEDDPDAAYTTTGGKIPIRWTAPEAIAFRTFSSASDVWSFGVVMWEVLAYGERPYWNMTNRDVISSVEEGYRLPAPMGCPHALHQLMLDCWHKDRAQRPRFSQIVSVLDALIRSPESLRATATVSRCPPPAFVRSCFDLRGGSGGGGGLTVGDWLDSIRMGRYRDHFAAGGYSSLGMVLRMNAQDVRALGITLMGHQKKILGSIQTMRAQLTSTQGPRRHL

[19] = molecular target: T6, Ephrin type-A receptor 8 (Homo sapiens); settings: at 10 µM

Row | SMILES | residual activity [1] [%] | residual activity [2] [%] | residual activity [3] [%] | residual activity [4] [%] | residual activity [5] [%] | residual activity [6] [%] | residual activity [7] [%] | residual activity [8] [%] | residual activity [9] [%] | residual activity [10] [%] | residual activity [11] [%] | residual activity [12] [%] | residual activity [13] [%] | residual activity [14] [%] | residual activity [15] [%] | residual activity [16] [%] | residual activity [17] [%] | residual activity [18] [%] | residual activity [19] [%]
1 | CCc1nc(-c2ccc(OC)cc2)[nH]c1-c1ccncc1 | 34 | 105 | 105 | 114 | 109 | 116 | 104 | 114 | 100 |  |  |  |  |  |  |  |  |  | 
2 | COc1ccc2c(c[n+](C)c3c4cc5c(cc4ccc23)OCO5)c1OC | 96 |  | 100 |  |  |  |  | 94 | 79 | 77 | 94 | 92 | 89 |  |  |  |  |  | 
3 | O=c1[nH]c2ccccc2n1C1CCN(Cc2ccc(-c3nc4cc5[nH]cnc5cc4nc3-c3ccccc3)cc2)CC1 | 98 | 103 | 95 | 112 | 81 | 114 | 99 | 97 | 93 | 112 | 102 | 76 | 93 | 126 | 111 | 90 | 112 | 108 | 104
4 | O=[N+]([O-])/C=C/c1ccc2c(c1)OCO2 | 106 | 106 | 115 | 112 | 100 | 103 | 93 | 95 | 89 | 63 | 95 | 95 | 115 | 119 | 101 | 102 | 115 | 100 | 103
